According to PubChem BioAssay (EPA / NIEHS):
Inconclusive results are not listed. Calls of active or inactive are those of the source. The calls were made as follows, unless noted: active = hit-call score of the fitted dose curve at least 0.9, where 1 is the maximum; inactive = score below 0.9.

What was measured:
[1] = CCTE_Shafer_MEA_acute_spike_number: CCTE's Neural Acute Assay for Total Number of Spikes, Shafer Lab (AID 2284008);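 as to AC50: curve fitted for decrease in spike count so AC50 reflects inhibitors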
In short: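 Read-out is the total spike count over 40 min, expressed as percent change from each well's own pre-treatment baseline and fitted in the loss direction against DMSO. Rat cortical neurons were exposed at 0.03-40 uM on DIV 13 or 15.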

[2] = CCTE_Harrill_HTTr_Viability_MCF7: CCTE's 6-hour Cell Viability Assessment for the High-Throughput Transcriptomics (HTTr) Platform, in MCF-7 cells cultured in DMEM + 10% fetal bovine serum, Harrill Lab (AID 2284010)
In short: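 Eight-point concentration series, six-hour exposure. Propidium iodide exclusion imaged to assess membrane integrity as a cytotoxicity readout; bidirectional fitting was done with DMSO as negative control and activity baseline.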

[3] = CCTE_Shafer_MEA_acute_burst_number: CCTE's Neural Acute Assay for Single-Electrode Bursts, Shafer Lab (AID 2284013)
In short: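 Burst totals were derived with adaptive spike detection (8x rms threshold) on filtered signals from rat cortical cultures; change relative to pre-treatment baseline after 40-min compound exposure (0.03-40 uM) was fitted in the negative direction against DMSO.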

[4] = CCTE_Shafer_MEA_acute_burst_duration_mean: CCTE's Neural Acute Assay for Mean Burst Duration, Shafer Lab (AID 2284014);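 also: hits are decreases in mean burst duration relative to DMSO controls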
In short: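 Acute exposure of mature rat cortical networks (DIV 13 or 15) grown on microelectrode arrays to 0.03-40 uM compound. Mean burst duration compared with the 40-min pre-dose baseline over a 40-min post-dose recording at 37 C.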

[5] = CCTE_Shafer_MEA_acute_per_burst_spike_number_mean: CCTE's Neural Acute Assay for Average Number of Spikes Per Burst, Shafer Lab (AID 2284015);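 also: hits are decreases in mean spikes per burst versus baseline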
In short: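 Primary rat cortical neurons on 48-well MEA plates, treated on DIV 13 or 15 at 0.03-40 uM. Spontaneous activity recorded 40 min before and 40 min after compound at 37 C; percent change in mean spikes per single-electrode burst per well, fitted in the loss direction versus DMSO.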

[6] = CCTE_Shafer_MEA_acute_interburst_interval_mean: CCTE's Neural Acute Assay for Mean Interburst Interval, Shafer Lab (AID 2284016);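 also: percent change of mean interburst interval versus each well's own pre-dose baseline; curves fitted for decrease in interburst interval relative to DMSO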
In short: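 Primary rat cortical neurons on 16-electrode MEA wells were recorded 40 min at baseline on DIV 13 or 15, then 40 min after compound (0.03-40 uM), at 37 C. Value is percent change in mean interburst interval per well, DMSO as negative control.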

[7] = CCTE_Shafer_MEA_acute_burst_percentage_mean: CCTE's Neural Acute Assay for Percentage of Spikes in a Burst, Shafer Lab (AID 2284017);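 as to AC50: curve fitted for loss of signal so potency reflects decreased burst percentage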
In short: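 Primary rat cortical neurons on 16-electrode MEA wells; 40 min baseline recorded at DIV 13 or 15, then 40 min after compound (0.03-40 uM) at 37 C. Well-mean fraction of spikes in single-electrode bursts; percent change from baseline, DMSO as negative control.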

[8] = CCTE_Shafer_MEA_acute_burst_percentage_std: CCTE's Neural Acute Assay for Standard Deviation of Burst Percentage, Shafer Lab (AID 2284018);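 also: fitted in the negative direction so actives lower burst percentage SD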
In short: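 Primary rat cortical neurons on 16-electrode MEA wells were recorded 40 min at baseline (DIV 13 or 15), then 40 min after compound (0.03-40 uM), at 37 C. Well value is SD across electrodes of spikes-in-bursts/total spikes; endpoint is percent change, DMSO-referenced.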

[9] = CCTE_Shafer_MEA_acute_per_network_burst_spike_number_mean: CCTE's Neural Acute Assay for Average Number of Spikes in a Network Burst, Shafer Lab (AID 2284019);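 as to AC50: curve fitted for loss of signal so actives reduce spikes per network burst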
In short: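 Acute exposure of rat primary cortical networks (DIV 13/15) on MEAs; adaptive spike detection at 8x rms noise, 37 C. Percent change in spikes per network burst after 40 min with compound (0.03-40 uM), negative direction vs DMSO.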

[10] = CCTE_Shafer_MEA_acute_per_network_burst_spike_number_std: CCTE's Neural Acute Assay for Standard Deviation of Number of Spikes in a Network Burst, Shafer Lab (AID 2284020);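 also: fitted for decrease in spike-number SD versus DMSO so actives lower it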
In short: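 Acute MEA exposure, rat cortical neurons, 0.03-40 uM. Per-well % change versus own baseline; DMSO as negative control.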

[11] = CCTE_Shafer_MEA_acute_per_network_burst_electrodes_number_mean: CCTE's Neural Acute Assay for Mean Number of Electrodes in a Network Burst, Shafer Lab (AID 2284021);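 also: curves fitted for decreases only so hits reduce electrodes per burst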
In short: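 Primary rat cortical networks, mwMEA, 37 C. 20 min stabilization, 40 min baseline, compound 0.03-40 uM, 40 min re-record. Wells need >=10 active electrodes; percent change per well, negative fitting direction.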

[12] = CCTE_Harrill_HTTr_CellCount_MCF7: CCTE's Cell Proliferation Assessment for the High-Throughput Transcriptomics (HTTr) Platform, Harrill Lab (AID 2284012; active = hit-call score of the fitted dose curve at least 0.9, where 1 is the maximum;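 also: count of Hoechst-stained nuclei per well by high-content imaging in MCF-7 cells; cells exposed to compound for six hours; intended direction is loss of nuclei count meaning fewer cells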)
In short: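 For this full-screen endpoint, MCF-7 cultures received eight compound dilutions for six hours. Well nuclei counts from Hoechst imaging were analyzed relative to DMSO.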

[13] = CCTE_Harrill_HTTr_Apoptosis_MCF7: CCTE's 6-hour Apoptosis Assessment for the High-Throughput Transcriptomics (HTTr) Platform, in MCF-7 cells cultured in DMEM + 10% fetal bovine serum, Harrill Lab (AID 2284011)
In short: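 MCF-7 (DMEM + 10% FBS), 384-well; 8-pt dilution series, 6 h chemical exposure; caspase-3/7 activation via CellEvent Caspase 3/7 Green, HCI; bidirectional fit vs DMSO.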

Measured: AC50

CCCC(=NOCC)C1=C(O)CC(CC(C)SCC)CC1=O (stereo not drawn)
inactive: [2] | [3] | [6] | [8] | [11]
active: [1] 11.1 µM | [4] 31 µM | [5] 29.1 µM | [7] 27.7 µM | [9] 20.1 µM | [10] 25.4 µM

CCOc1nc(C(Cl)(Cl)Cl)ns1
inactive: [2] | [12]

CNC(=O)Oc1cccc2ccccc12
not listed: [3] | [12] | [13]
inactive: all other assays above

CSC(=O)c1c(C(F)F)nc(C(F)(F)F)c(C(=O)SC)c1CC(C)C
inactive: [2] | [13]

CC(C)C1(C)N=C(c2ncccc2C(=O)O)NC1=O (stereo not drawn)
not listed: [12] | [13]
inactive: all other assays above

CCOc1cc(C(C)(C)C)ccc1C1COC(c2c(F)cccc2F)=N1 (stereo not drawn)
active: [1] 3.32 µM | [3] 3.12 µM | [7] 20 µM | [10] 29 µM | [11] 4.3 µM
not listed: [12] | [13]
inactive: all other assays above

COC(=O)NS(=O)(=O)c1ccc(N)cc1
inactive: [2] | [13] | [12]

COc1cc(Cl)c(OC)cc1Cl
inactive: [2] | [13]

O=C(Nc1ccccc1-c1ccc(Cl)cc1)c1cccnc1Cl
active: [7] 28.5 µM
not listed: [13]
inactive: all other assays above

C=CCOC(=O)C(C)(C)OC(=O)c1cc(-n2c(=O)cc(C(F)(F)F)n(C)c2=O)ccc1Cl
inactive: [2] | [12]

COP(=S)(OC)Oc1ccc([N+](=O)[O-])c(C)c1
inactive: [2] | [13] | [12]

CN=C=S
inactive: [2]

CNC(=O)N(C)c1nnc(C(C)(C)C)s1
inactive: [2] | [13]

CC(C)NC(=O)N1CC(=O)N(c2cc(Cl)cc(Cl)c2)C1=O
inactive: [2] | [13]

CC(C)Oc1cccc(NC(=O)c2ccccc2C(F)(F)F)c1
inactive: [2] | [12]

N#CN=C1SCCN1Cc1ccc(Cl)nc1
not listed: [12] | [13]
inactive: all other assays above

CS(=O)(=O)c1cc(C(F)(F)F)ccc1C(=O)c1cnoc1C1CC1
inactive: [2] | [12]

O=c1n(Cl)c(=O)n(Cl)c(=O)n1Cl
inactive: [2]

COc1cc(OC)nc(NC(=O)NS(=O)(=O)c2ncccc2OCC(F)(F)F)n1
inactive: [2] | [13]

Nc1cnn(-c2ccccc2)c(=O)c1Cl
inactive: [2] | [13]

CCNC(=O)NC(=O)C(C#N)=NOC
inactive: [2] | [13] | [12]

Nc1c(Cl)c(Cl)nc(C(=O)O)c1Cl
inactive: [2] | [12]

CC1(C)C(C(=O)OC(C#N)c2cccc(Oc3ccccc3)c2)C1(C)C (stereo not drawn)
active: [5] 0.44 µM | [6] 0.309 µM | [7] 1.28 µM | [9] 0.0749 µM | [11] 0.12 µM
not listed: [13]
inactive: all other assays above

COP(=O)(OC)O/C(C)=C/C(=O)N(C)C
inactive: [2]

CCCN(CC)CC1COC2(CCC(C(C)(C)C)CC2)O1 (stereo not drawn)
not listed: [13]
inactive: all other assays above

COC(=O)NC(=S)Nc1ccccc1NC(=S)NC(=O)OC
inactive: [2] | [12]

CS(=O)(=O)c1ccc(C(=O)C2C(=O)CCCC2=O)c([N+](=O)[O-])c1
inactive: [2] | [13] | [12]

CCC(C)n1c(=O)[nH]c(C)c(Br)c1=O (stereo not drawn)
inactive: [2] | [13] | [12]

CCOC(=O)C(C)OC(=O)c1cc(Oc2ccc(C(F)(F)F)cc2Cl)ccc1[N+](=O)[O-] (stereo not drawn)
active: [1] 5.49 µM
not listed: [12] | [13]
inactive: all other assays above
